Compounds with a hit are over-represented: about 7.6% of the library has one in this group of screens.
Gal4-VP16 FLuc: VP16 counterscreen qHTS for inhibitors of ROR gamma transcriptional activity. Potency, µM (titrated, usually from 53.6 µM), for inactives: top-dose activity, negative = inhibition, hits mostly inhibitors. AID 2546, 2010. Drosophila S2 Gal4-VP16 UAS-luciferase, luminescence, 20 h. 310,000 compounds, 3.5% hits;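 also: Gal4-VP16 expression switched on by copper sulfate through the metallothionein promoter; potency is read from the fitted curve at half-maximal effect; % is scaled to controls: 0 for no effect and ±100 for the full control effect; nearly all actives have a fitted effect of over 50% in size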
Giardia kill: Small Molecules that selectively kill Giardia lamblia: qHTS; activity change, % at 7.66 µM, hits read low; 340,000 compounds, 0.15% hits; Giardia lamblia trophozoite viability; in the data active = activity change below about -80%; inconclusive = between about -30% and that limit;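 also: parasites exposed to compound for two days anaerobically before the ATP read; % is scaled to controls: 0 for no effect and ±100 for the full control effect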
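Anaerobic 48 hrs incubation at 37 deg C of 100 trophozoites/well with test compounds; ATPLite 1-Step luminescence, 15-30 min RT, reports cellular ATP as viability.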
BRCA1 expr up: qHTS Assay to Identify Small Molecule Activators of BRCA1 Expression | 380,000 compounds, 1.1% hits | MCF7-BRCA1-FFLuc reporter, luminescence, 48 h; response scale: scaled: vehicle 0%, 10 µM genistein 100% | Potency, µM (highest dose often 46.1 µM), without a hit: top-dose activation, hits mostly activators | AID 624202, 2012; also: potency is read from the fitted curve at half-maximal effect; nearly all actives have a fitted effect of over 80% in size
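Cells: MCF7-BRCA1-FFLuc, 2000/well. Exposure: 48 h, 37 °C, 5% CO2. Read: luminescence, 15 min post-substrate. Controls: genistein 10 microM (maximal activation), DMSO (neutral).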
RORgamma inh: qHTS for inhibitors of ROR gamma transcriptional activity. Nuclear receptor ROR-gamma (Mus musculus), P51450. Potency, µM (doses to about 53.6 µM), for the others: at the top dose activity change, negative = inhibition, hits mostly inhibitors. 310,000 compounds, 5.4% hits. Drosophila S2 Gal4-RORgamma UAS-luciferase reporter, 20 h; also: potency is read from the fitted curve at half-maximal effect; % is scaled to controls: 0 for no effect and ±100 for the full control effect; nearly all actives have a fitted effect of over 60% in size
Target sequence (P51450 whole entry, looked up, the tested form may be a part): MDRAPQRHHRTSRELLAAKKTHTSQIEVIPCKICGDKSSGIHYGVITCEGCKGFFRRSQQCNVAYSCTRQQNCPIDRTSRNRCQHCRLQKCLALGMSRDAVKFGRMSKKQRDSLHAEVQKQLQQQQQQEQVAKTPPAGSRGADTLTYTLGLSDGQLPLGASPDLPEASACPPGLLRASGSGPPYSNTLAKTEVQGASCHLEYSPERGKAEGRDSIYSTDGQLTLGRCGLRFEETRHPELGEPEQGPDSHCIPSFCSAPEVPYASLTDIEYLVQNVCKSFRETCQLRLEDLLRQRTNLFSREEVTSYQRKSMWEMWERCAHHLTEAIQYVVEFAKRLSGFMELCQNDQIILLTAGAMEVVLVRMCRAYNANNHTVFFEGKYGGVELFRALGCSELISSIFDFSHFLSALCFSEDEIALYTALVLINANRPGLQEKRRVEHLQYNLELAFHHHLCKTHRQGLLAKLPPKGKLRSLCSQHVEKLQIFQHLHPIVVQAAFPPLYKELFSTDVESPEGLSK
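Stably transfected Drosophila Schneider cells are the test system, with ROR gamma fused to Gal4 and luciferase under UAS control; luminescence is read after 20 hr of 700 uM copper sulfate induction at ambient temperature.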
ELG1 repair inh: qHTS screen for small molecules that inhibit ELG1-dependent DNA repair in human embryonic kidney (HEK293T) cells expressing luciferase-tagged ELG1. HEK293T ELG1-luciferase reporter, luminescence, 16 h; DNA damage induced by 5-fluorouridine. 330,000 compounds, 2.3% hits. Potency, µM (doses to about 46.1 µM), for inactives: top-dose activity change, negative = inhibition, hits mostly inhibitors. AID 504467, 2011; also: potency is read from the fitted curve at half-maximal effect; % is scaled to controls: 0 for no effect and ±100 for the full control effect; nearly all actives have a fitted effect of over 55% in size
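Step one: seed 2,000 cells per well. Step two: pin-transfer compound or DMSO alongside 5-fluorouridine. Step three: incubate 16 hr, 37 °C, 5% CO2. Step four: add ONE-Glo, wait 30 min, read luminescence.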
p53 reactivation: qHTS assay for re-activators of p53 using a Luc reporter; Potency, µM (highest dose often 92.2 µM), without a hit: top-dose activity change, positive = activation, hits mostly activators; H1299 p53-A138V BP100-luciferase reporter, luminescence, 24 h; AID 504706, 2011; 320,000 compounds, 0.063% hits; also: potency is read from the fitted curve at half-maximal effect; % of control where 0% means no effect; nearly all actives have a fitted effect of over 45% in size
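p53-null H1299 cells stably carrying temperature-sensitive p53-A138V and a BP100-luciferase reporter were pinned with compounds (4-point, 1:5 series) and held 24 hrs at 37 deg C. Luminescence was read 10 min after detection reagent.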
* = called active by the depositor; u = inconclusive; x = no result given; [ ] = another dose, or the depositor's remark. Unless noted, calls follow the shape of the dose curve; as a rule, active = well fitted curve in the direction sought with a large enough effect; inconclusive = small, poorly fitted or top-dose-only effect, or another doubt; inactive = no such curve, though single readings can be large; an effect the other way counts as inactive or inconclusive.

SMILES	Gal4-VP16 FLuc	Giardia kill	BRCA1 expr up	RORgamma inh	ELG1 repair inh	p53 reactivation
COc1cccc(C(=O)Oc2cccc(N3C(=O)C4C5CC(C(Br)C5Br)C4C3=O)c2)c1 (centres undefined)	0%	-10	1%[1.84 µM]	17%	x	x
c1ccc(-c2cc(-c3nn4c(-c5ccco5)nnc4s3)c3ccccc3n2)cc1	u	33	-49%	u	21µM*	7%
CCN(C(=O)c1ccc(C(C)(C)C)cc1)c1nnc(Cn2nnc3ccccc32)s1	5.6µM*	-13	-56%	u	4.1µM*	28%
CC(C)(C)c1ccc(NC(=O)CC2(C(F)(F)F)OCCO2)cc1	9%	-5	3.5µM*	-25%	u	u
O=C(CSc1nnc(-c2ccco2)n1Cc1ccco1)NCc1cccs1	-1%	-7	17%	1%	-6%	-1%
Cc1nnc(N(Cc2ccco2)C(=O)c2cccc(C#N)c2)s1	1%	11	0%	13µM*	8%	-11%
Cc1ccccc1NC(=O)c1ccc2c(c1)C(=O)N(CC(C)C)C2=O	-12%	20	21%	7%	-11%	5%
O=C(c1ccc(Br)cc1)C(CN1CCOCC1)c1ccccc1 (centres undefined)	20µM*	9	-95%	16µM*	u	-17%
Cc1ccc(S(=O)(=O)N2C[C@H]3C(=O)C[C@@H](c4ccccc4)N(S(=O)(=O)c4ccc(C)cc4)[C@H]3C[C@H]2c2cccc(C)c2)cc1	x	x	-1%	x	x	x
Cc1ccc2nc(NC(=O)c3ccc(NS(=O)(=O)c4cccs4)cc3)sc2c1	u	-10	64%	-8%	-2%	u
O=S(=O)(Nc1cccc2cccnc12)c1ccc(Br)cc1	1.3µM*	x	x	0.56µM*	x	x
Cc1ccc(/C=C/c2nc3ccccc3c(=O)[nH]2)cc1	u	-90*	4%	2.5µM*	u	17%
O/N=C/c1ccccc1OCc1ccc(Cl)cc1	7%	-10	11µM*	17%	u	9%
CC(C)(C)n1ncc2c(=O)n(Cc3ccc(Cl)c(Cl)c3)cnc21	-18%	16	1%	-25%	u	-2%
O=C(NC(=S)Nc1cccnc1)c1ccccc1	-7%	-18	62%	-40%	u	27%
O=C(COc1ccc(F)cc1Br)NCC1(N2CCOCC2)CCCCC1	x	-21	-18%	x	u	-11%
CC1=NN(c2ccccc2)C(=O)/C1=C/c1c(O)n(-c2ccc(F)c(Cl)c2)[nH]c1=O	-8%	-11	u	1%	u	u
CCOC(=O)CSCC(NC(=O)OC(C)(C)C)C(=O)OCC (centres undefined)	u	18	-5%	7.1µM*	-7%	-2%
COc1ccc(C(=O)Nc2ccccc2N2CCN(C(=O)c3ccccc3)CC2)cc1Br	-11%	-26	-58%	-14%	21µM*	-6%
Cc1ccc(-c2nnc(SCC(=O)CC(=O)Nc3ccccc3)n2-c2ccccc2)cc1	u	-6	-7%[1.84 µM]	3.5µM*	-11%	-1%
CCOc1cccc(-c2cnc3cccnn23)c1	x	x	8.9µM*	x	x	x
CCOc1ccccc1NC(=O)C(OC(=O)c1ccc(O)cc1)c1ccccc1 (centres undefined)	u	4	-71%	18µM*	u	10%
CC1CCc2nc(NC(=O)CN3CCN(Cc4ccc5c(c4)OCO5)CC3)sc2C1 (centres undefined)	-22%	-15	-52%	-53%	12µM*	u
CCOc1ccc(C(=O)N[C@H](C(=O)Nc2ccc(OC)c(S(=O)(=O)N3CCOCC3)c2)C(C)C)cc1	1%	-1	-43%	2%	u	-6%
O=C(CSc1nnc(Cn2nnc3ccccc32)o1)N(Cc1ccc(F)cc1)c1ccccc1	u	2	-81%	u	-1%	11%
SMILES	Gal4-VP16 FLuc	Giardia kill	BRCA1 expr up	RORgamma inh	ELG1 repair inh	p53 reactivation
Cc1c(NS(=O)(=O)c2ccc(NC(=O)CCC(=O)O)cc2)c(=O)n(-c2ccccc2)n1C	0%	-3	31%	24%	0%	3%
O=[N+]([O-])c1cc(Br)c(O)c(/C=N/Nc2nnnn2-c2cccc3ccccc23)c1	6.3µM*	-11	-18%	3.2µM*	-11%	-3%
O=[N+]([O-])c1ccc(O)c(/C=N/n2c(CO)nc3ccccc32)c1	29%	-9	-1%	-4%	26µM*	1%
Cc1ccc(-c2csc3nnc(SCC(=O)Nc4nsc(-c5ccccc5)n4)n23)cc1	-6%	0	-38%	13%	x	x
CCOC(=O)C1CCN(C(=O)C(C)N(c2ccc(Oc3ccccc3)cc2)S(C)(=O)=O)CC1 (centres undefined)	20µM*	u	-8%	-91%	-7%	0%
CCOC(=O)CC1=NN(c2ccccc2)C(=O)C1=c1sc(=C2SC(C)=C(C)N2CC)c(=O)n1CC	x	-11	-6%	x	x	x
CC(C)c1ccc(NC(=S)Nc2ccc3[nH]c(=O)[nH]c3c2)cc1	u	-2	32%	u	18%	2%
COC(=O)c1cc2ccc(OC)cc2c2cc(OC)c(OC)cc12	x	1	-47%	x	13µM*	-1%
COCCNc1nnc(SCC(=O)Nc2nnc(-c3ccccc3)o2)s1	x	12	12%	x	20%	1%
COC(=O)[C@]1(Cc2ccccc2)N[C@H](CN(C)S(=O)(=O)c2ccc(F)cc2)[C@@H]2C(=O)N(C)C(=O)[C@@H]21	x	-12	4%	x	3%	9%
COc1cccc(NC(=O)NC2CCN(CC(=O)Nc3ccccc3[N+](=O)[O-])CC2)c1	-8%	-12	-39%	u	21µM*	-4%
C=CCn1c(O)c(N=O)c2cc(C)ccc21	7%	-17	3%	24%	2%	-3%
O=C(CCCOc1ccc(Cl)cc1Cl)N/N=C/c1ccccc1O	-83%	7	-83%	8.9µM*	u	u
CSc1ccc(S(=O)(=O)NCc2ccc(C)cc2)cc1	1%	16	6%	5%	-3%	-1%
CC(C)(C)c1cc(N)n(-c2ccc(C(=O)O)cc2)n1	7%	-8	5%	-3%	-10%	-3%
N#Cc1ccc(NC(=O)c2cc(-c3cccs3)on2)cc1	-2%	-4	1%	2%	-6%	5%
Cc1oc2ncn(CC(C)C)c(=O)c2c1C(=O)NCCCN1CCCCC1C (centres undefined)	x	x	0%	x	x	x
Cc1ccc(NC2CC(=O)N(CCc3ccccc3)C2=O)cc1 (centres undefined)	-11%	-13	27%	4µM*	-6%	5%
COc1cccc(/C=N/NC(=O)CNC(=O)c2ccncc2)c1O	u	10	7%	16µM*	-15%	u
Cc1ccccc1C(=O)NC(=S)Nc1ccc(Oc2ccc(Cl)cc2)cc1	11µM*	40	-29%	3.2µM*	-19%	7%

Screening data: PubChem BioAssay, National Center for Advancing Translational Sciences (NCATS)
